In PubChem BioAssay (NCATS):
Inconclusive results are not listed. Calls of active or inactive are those of the source. Unless noted, calls follow the shape of the dose curve; as a rule, active = well fitted curve in the direction sought with a large enough effect; inconclusive = small, poorly fitted or top-dose-only effect, or another doubt; inactive = no such curve, though single readings can be large; an effect the other way counts as inactive or inconclusive.

How the values were obtained:
[1] = P-glycoprotein substrates identified in KB-3-1 adenocarcinoma cell line, qHTS therapeutic library screen (AID 1346986); conditions: KB-3-1 parental cells viability, CellTiter-Glo, 72 h; series mostly up to 44.5 µM; also: nearly all actives have a fitted effect of over 60% in size
Method in brief: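 Cells seeded 500/well in DMEM/10% FCS; compounds pinned in dose-response; 72 h incubation; CellTiter-Glo added, 5 min, luminescence. KB-8-5-11 run ±tariquidar to test reversal of P-gp resistance.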

[2] = P-glycoprotein substrates identified in KB-8-5-11 adenocarcinoma cell line, qHTS therapeutic library screen (AID 1346987); conditions: KB-8-5-11 (P-gp overexpressing) viability, CellTiter-Glo, 72 h; series mostly up to 44.5 µM; also: nearly all actives have a fitted effect of over 65% in size
Method in brief: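 KB-8-5-11, a colchicine-selected P-gp-overexpressing KB-3-1 subline, was grown without colchicine for the assay. Cells were seeded at 500 cells/well, dosed in concentration-response and incubated 72 h at 37 degree C, 5% CO2. Viability was read by CellTiter-Glo luminescence.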

[3] = NS1 protein of Zika virus - qHTS assay to identify small molecule inhibitors in human HEK 293 cells (AID 1347053); conditions: HEK293 ZIKV MR766 infection, NS1 TR-FRET, 24 h; series mostly up to 46.1 µM; also: nearly all actives have a fitted effect of over 55% in size
Method in brief: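 Inhibition of NS1 expression was scored in HEK 293 cells given compound 1 h ahead of MR766 virus (MOI = 0.5). Following 24 h at 37 C, two anti-NS1 antibodies generated a TR-FRET signal, scaled between uninfected and infected controls.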

[4] = qHTS for Inhibitors of the Functional Ribonucleoprotein Complex (vRNP) of Lassa (LASV) Arenavirus: LASV Primary Screen - GLuc reporter signal (AID 1347082; calls by dose curve; tested in HEK293 reporter line; also: nearly all actives have a fitted effect of over 60% in size); conditions: LASV minigenome vRNP, Gaussia luciferase reporter; series mostly up to 57.5 µM
[5] = qHTS for Inhibitors of the Functional Ribonucleoprotein Complex (vRNP) of Lassa (LASV) Arenavirus: Viability assay - alamar blue signal for LASV Primary Screen (AID 1347083; calls by dose curve; tested in HEK293 reporter line; also: nearly all actives have a fitted effect of over 80% in size; also: potency is read from the fitted curve at half-maximal effect); conditions: cell viability, alamar blue fluorescence (LASV minigenome counter-screen); series mostly up to 57.5 µM
[6] = qHTS for Inhibitors of the Functional Ribonucleoprotein Complex (vRNP) of Lymphocytic Choriomeningitis Arenaviruses (LCMV): Viability assay - alamar blue signal for LCMV Primary Screen (AID 1347085; calls by dose curve; tested in HEK293 reporter line; also: nearly all actives have a fitted effect of over 80% in size; also: potency is read from the fitted curve at half-maximal effect); conditions: alamar blue viability counter-screen, LCMV vRNP screen cells; series mostly up to 57.5 µM
[7] = molecular target: Nucleoprotein (Lymphocytic choriomeningitis virus (strain Armstrong)) (UniProt P09992); experiment: qHTS for Inhibitors of the Functional Ribonucleoprotein Complex (vRNP) of Lymphocytic Choriomeningitis Arenaviruses (LCMV): LCMV Primary Screen - GLuc reporter signal (AID 1347086; calls by dose curve; also: nearly all actives have a fitted effect of over 70% in size; also: potency is read from the fitted curve at half-maximal effect); conditions: LCMV minigenome vRNP cell assay, Gaussia luciferase reporter; series mostly up to 57.5 µM
Sequence of Nucleoprotein (Lymphocytic choriomeningitis virus (strain Armstrong)) (P09992 whole entry, looked up): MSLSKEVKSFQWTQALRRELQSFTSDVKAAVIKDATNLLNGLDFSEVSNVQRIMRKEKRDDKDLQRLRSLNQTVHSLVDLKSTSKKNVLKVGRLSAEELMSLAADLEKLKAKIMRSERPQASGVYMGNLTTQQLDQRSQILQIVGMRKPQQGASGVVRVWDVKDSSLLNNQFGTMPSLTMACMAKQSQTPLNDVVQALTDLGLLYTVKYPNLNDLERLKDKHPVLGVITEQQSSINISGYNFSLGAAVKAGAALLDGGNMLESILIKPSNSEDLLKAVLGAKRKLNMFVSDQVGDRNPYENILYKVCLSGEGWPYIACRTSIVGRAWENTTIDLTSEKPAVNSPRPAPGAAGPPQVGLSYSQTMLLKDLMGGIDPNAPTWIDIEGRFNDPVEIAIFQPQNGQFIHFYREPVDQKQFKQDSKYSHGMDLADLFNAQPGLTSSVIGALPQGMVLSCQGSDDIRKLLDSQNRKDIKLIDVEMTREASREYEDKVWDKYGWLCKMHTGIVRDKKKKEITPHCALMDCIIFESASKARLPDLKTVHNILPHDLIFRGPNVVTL

[8] = Identifying Small Molecule Inhibitors of Pancreatic Cancer Stem Cells (A2780, Spheroid) (AID 1259357); conditions: Potency: A2780 spheroid viability; series mostly up to 46.1 µM; also: potency is read from the fitted curve at half-maximal effect;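 also: spheroids pre-formed over 14 days in stem cell medium on hydrogel; compound exposure lasted 48 h before the ATP luminescence read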
Method in brief: (§1)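 After a 4 h attachment period, compounds were pinned into wells and cultures held 48 h under standard incubator conditions. Viability was then measured as CellTiter-Glo luminescence following 10 min at room temperature.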

[9] = Identifying Small Molecule Inhibitors of Pancreatic Cancer Stem Cells (Panc1, Spheroid) (AID 1259359); conditions: Panc1 spheroid cancer stem cell viability;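 also: potency is read from the fitted curve at half-maximal effect; compound exposure lasted 48 h before reading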
Method in brief: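 Endpoint: ATP-based luminescence, 48 h drug exposure. Bortezomib at 9.2 uM final as full-kill control; DMSO vehicle as negative control; activity normalized between vehicle and cell-free wells.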

[10] = Identifying Small Molecule Inhibitors of Pancreatic Cancer Stem Cells (SN12C, Spheroid) (AID 1259360); conditions: Potency: SN12C spheroid viability; series mostly up to 46.1 µM; also: potency is read from the fitted curve at half-maximal effect
Method in brief: as §1

[11] = Identifying Small Molecule Inhibitors of Pancreatic Cancer Stem Cells (SN12C, Adherent) (AID 1259358); conditions: viability/growth inhibition; series mostly up to 46.1 µM;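 also: cell survival measured after 48 h of compound exposure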
Method in brief: (§2)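 Pre-formed 14-day tumor spheroids or adherent cells dosed and incubated 48 h, 37C, 5% CO2. Viability assessed by CellTiter-Glo.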

[12] = Identifying Small Molecule Inhibitors of Pancreatic Cancer Stem Cells (A278, Adherent) (AID 1259361); conditions: series mostly up to 46.1 µM;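 also: viability read after 48 h compound exposure; nearly all actives have a fitted effect of over 35% in size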
Method in brief: as §2

[13] = Identifying Small Molecule Inhibitors of Pancreatic Cancer Stem Cells (Panc1, Adherent) (AID 1259362); conditions: Potency: viability; series mostly up to 46.1 µM;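 also: compound exposure lasted 48 h before the viability read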
Method in brief: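 Spheroids grown 14 days in stem cell media on hydrogel-coated nonadherent plates; 2D lines seeded directly. Compounds added after 4 h attachment, 48 h at 37C, 5% CO2; CellTiter-Glo luminescence normalized to DMSO (no inhibition) and no-cell wells (full inhibition).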

CC(O)=C(C#N)C(=O)Nc1cc(Br)ccc1Br
inactive: Potency [1] | Potency [2] | Potency [3] | Potency [4] | Potency [5] | Potency [6] | Potency [7]

CC(C)(C)[C@]1(O)C[C@@H]2OC(=O)C[C@@]23C(=O)O[C@@H]2OC(=O)[C@H](O)C213 (stereo not given in full)
inactive: Potency [1] | Potency [2] | Potency [3] | Potency [4] | Potency [5] | Potency [6] | Potency [7]

Cc1ccccc1-n1c(Cn2ncc3c(N)ncnc32)nc2cccc(C)c2c1=O
inactive: Potency [1] | Potency [2] | Potency [3]
active: Potency [5] 0.485 µM | Potency [6] 0.137 µM | Potency [7] 0.193 µM

CN1CCN(c2ccc([N+](=O)[O-])c3no[n+]([O-])c23)CC1
inactive: Potency [1] | Potency [2] | Potency [3] | Potency [4] | Potency [5] | Potency [6] | Potency [7]

CC1CC(C)C(=O)C(C(O)CC2CC(=O)NC(=O)C2)C1 (stereo not given)
active: Potency [8] 3.82 µM | Potency [9] 2.41 µM | Potency [10] 1.71 µM

CC(=O)N(C)c1cccc(-c2ccnc3c(C(=O)c4cccs4)cnn23)c1
inactive: Potency [1] | Potency [3] | Potency [4] | Potency [5] | Potency [7]

CCN1C[C@]2(OC(=O)c3ccccc3NC(C)=O)CC[C@H](OC)[C@@]34[C@H]5CC6[C@@H](OC)C[C@](O)(C(C[C@@H]23)[C@@H]14)[C@@]5(O)[C@@H]6OC
inactive: Potency [1] | Potency [2] | Potency [3] | Potency [4] | Potency [5] | Potency [6] | Potency [7]

CC(=O)Nc1ccc(OC[C@](C)(O)C(=O)Nc2ccc([N+](=O)[O-])c(C(F)(F)F)c2)cc1
active: Potency [6] 10.9 µM
inactive: Potency [8] | Potency [11] | Potency [10] | IC50 (viability decrease) [12] | Potency [13] | Potency [2] | Potency [4]
